Screens: PubChem, National Center for Advancing Translational Sciences (NCATS)
This is a sample that favours compounds with a hit; in the whole collection about 3.9% have one here.
Casp7 inh = caspase-7 (human) inhibition, allosteric or competitive. Potency, µM (series often up to 57.5 µM), without a hit: at the highest dose activity change, negative = inhibition, usual class: inhibitors. P55210. AID 889. actives 0.02% (n = 75,000). recombinant caspase-7, Ac-DEVD-AFC fluorescence rate; active = well fitted inhibition curve with a large enough effect in the main read-out, with a control signal flat, not every such curve was filed as active; inconclusive = small, poorly fitted or top-dose-only effect, or a change in a side signal; also: % of control where 0% means no effect
Tau fil binding = tau filament binding. actives 2% (n = 71,000). AID 596. Potency, µM (highest dose often 57.1 µM), for the others: at the highest dose activity change, negative = inhibition. recombinant tau filaments, thioflavin S fluorescence, 15 h; filaments grown with octadecylsulfate alongside compound. P10636;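 also: % is scaled to controls: 0 for no effect and ±100 for the full control effect; actives lower thioflavin S fluorescence by blocking filaments or displacing dye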
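Assay mix: 1 uM His-tagged tau, 30 uM sodium octadecylsulfate, thioflavine S dye in HEPES/NaCl/DTT buffer. Compound is added prior to the inducer. Fluorescence after 15 h at 37 C.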
Caspase-1 inhib = allosteric or competitive inhibitors of human caspase-1; Caspase-1 enzyme, Ac-WEHD-AFC fluorogenic rate; actives 0.03% (n = 75,000); Potency, µM (top dose mostly 57.5 µM), for inactives: top-dose activity change, negative = inhibition, actives largely listed as inhibitors;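 also: plate controls were vehicle for no effect and no substrate for full effect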
ERK AVP inh = vasopressin-driven ERK pathway inhibition; Potency, µM (highest dose often 57.5 µM), without a hit: at the highest dose activity, negative = inhibition, actives largely listed as inhibitors; actives 0.99% (n = 72,000); HEK293-V1b, vasopressin-stimulated pERK AlphaScreen; also: % is scaled to controls: 0 for no effect and ±100 for the full control effect; nearly all actives have a fitted effect of over 55% in size
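HEK293 cells stably expressing V1b receptor, preincubated 30 min at 37 °C with compound, then stimulated 5 min with 25 nM vasopressin. Phospho-ERK by AlphaScreen SureFire after 5 h RT; normalized to DMSO and vasopressin; AC50 by Hill fit.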
15-hLO inh = inhibitors of human 15-lipoxygenase (ALOX15); P16050; purified 15hLO-1, xylenol orange hydroperoxide absorbance; Potency, µM (highest dose often 57.1 µM), for inactives: at the top dose activity change, negative = inhibition, most hits filed as inhibitors; actives 1.4% (n = 74,000); AID 887; also: % is scaled to controls: 0 for no effect and ±100 for the full control effect; nearly all actives have a fitted effect of over 55% in size
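Hydroperoxide formed from arachidonic acid (50 uM) by purified human 15hLO-1 (40 nM) oxidizes ferrous iron, and the ferric-xylenol orange complex is read at 573 versus 405 nm. Compounds were preincubated 15 min; reaction ran 6 min at room temperature.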
The depositor's hits bear a star; i = inactive; ? = inconclusive; nt = no result given; ! = not active in a repeat; [ ] = dose if it differs, or a comment. Unless noted, calls follow the shape of the dose curve; as a rule, active = well fitted curve in the direction sought with a large enough effect; inconclusive = small, poorly fitted or top-dose-only effect, or another doubt; inactive = no such curve, though single readings can be large; an effect the other way counts as inactive or inconclusive. Potency is read from the fitted curve at half-maximal effect.

SMILES	Casp7 inh	Tau fil binding	Caspase-1 inhib	ERK AVP inh	15-hLO inh
O=C(NCCCCN1CCCC1)c1ccc(-n2c(=O)c(=O)[nH]c3ccccc32)cc1	-2%	nt	-5%	nt	-1%
CCc1cccc2c1NC(=O)[C@]21[C@@H]2C(=O)N(Cc3ccccc3)C(=O)[C@@H]2[C@@H]2CCCN21	-11%	25µM*	-6%	?	-27%
Cn1cccc1Cc1nnc(SCC(=O)Nc2ccc3c(c2)OCCO3)n1CCc1ccccc1	-7%	27%	-1%	?	?
Cc1sc(N)c(C(=O)c2cccc(C(F)(F)F)c2)c1C	-3%	32µM*	1%	-17%	-13%[25.6 µM]
O=C(c1ccc(F)cc1)C1CCN(CCn2c(=O)[nH]c3ccccc3c2=O)CC1	3%	32µM*!	-4%	23%	-10%[25.6 µM]
Cc1ccc(Nc2nc(N)nc(CN3CCN(c4ccccc4)CC3)n2)cc1Cl	-4%	16µM*	-3%	-22%	-19%
Cc1cccc(CNc2cc(-c3ccccc3C)ncn2)c1	-4%	3%	-3%	10µM*	?
Cc1nc(N2CCOCC2)c2cc(-c3ccccc3)sc2n1	-1%	47%	1%	16µM*	-14%
Cc1cccc(Nc2ncc3c(n2)CC(c2ccco2)CC3=O)c1 (configuration not stated)	-3%	28%	-5%	-17%	-4%
Cc1cc(O)ccc1Nc1nc2ccccc2nc1Nc1ccc(O)cc1C	?	7.9µM*	?	10%	16µM*
COc1ccc(NC(=O)C2CCCN2S(=O)(=O)c2ccc3c(c2)CCC(=O)N3)c(OC)c1 (configuration not stated)	-2%	25µM*	-1%	-7%	2%
Nc1cc(N)cc(-c2nc3ccccc3[nH]2)c1	-21%	6.3µM*	-12%	10%	0%
C=C1CC[C@@H]2[C@](C)(CC[C@@H](O)[C@]2(C)CO)[C@@H]1C/C=C1/C(=O)OC[C@H]1O	nt	-17%	nt	nt	nt
COc1cc(/C=C(\C#N)C(=O)c2ccc(O)c(O)c2)cc(I)c1O	1%	-4%	-1%	?	1µM*
Cc1onc(-c2ccccc2Cl)c1C(=O)N1CCCc2ccccc21	-7%	0%	0%	-15%	5%
CCOC(=O)C1=C(N)n2c(s/c(=C\c3ccco3)c2=O)=C(C(=O)OCC)C1c1ccco1 (configuration not stated)	-24%	16µM*	?	?	-23%
COc1ccc(-c2nc(=S)[nH][nH]2)cc1	0%	11%	-2%	-16%	-25%
CCOC(=O)N1CCC(=C2c3ccc(Cl)cc3CCc3cccnc32)CC1	-9%	?	-4%	20µM*	?
CCCCCCCC/C=C\CCCCCCCC(=O)NCCO	0%	32µM*!	-4%	33%	3%[25.6 µM]
CNC(=O)[C@H](C)/C=C(\c1cccnc1)C(NC(=O)OCc1ccccc1)c1ccc(C(=O)OC)cc1 (some centres not stated)	-3%	5%	1%	3%	5%
COc1ccc(-c2c3c(=O)n(C)c(=O)n(C)c3c3nnc4ccccc4n23)cc1	-1%	51%	-1%	-6%	8%
COc1cc(NC(=O)c2ccc(Cl)cc2)c(OC)cc1NC(=O)CN1CCOCC1	-2%	20µM*	1%	?	-4%
CN1CCN(c2ncc3nc(-c4ccc(Cl)cc4)c(=O)n(Cc4cccs4)c3n2)CC1	?	2µM*	nt	?	4%
N#Cc1cccc(-c2nc(NCc3ccccc3)c3ccccc3n2)c1	-4%	2%	-4%	20µM*	?
c1ccc(-c2ccc(N3CCCC4(CCNCC4)C3)cc2)cc1	-3%	3.2µM*	-5%	?	-17%
SMILES	Casp7 inh	Tau fil binding	Caspase-1 inhib	ERK AVP inh	15-hLO inh
CC1(C)O[C@H]2[C@@H](c3[nH]nc4c(=O)[nH]c(=O)[nH]c34)OC[C@H]2O1	2%[11.5 µM]	0%[11.4 µM]	0%[11.5 µM]	13%[11.5 µM]	2%[11.4 µM]
OCCN1CCN(c2ncnc3nc[nH]c23)CC1	1%	25µM*	2%	nt	?
C[C@@H](C(=O)NCc1cccc2ccccc12)[C@H]1C[C@]1(C)[C@H](NC(=O)OCc1ccccc1)c1ccccc1	0%	12%	0%	-4%	nt
Cc1ccc(-c2cc(C(=O)NCc3ccco3)c3ccccc3n2)o1	1%	-6%	1%	14%	?
Cc1cc(C)c2cc(CN(Cc3ccc4c(c3)OCO4)Cc3nnnn3Cc3ccco3)c(=O)[nH]c2c1	?	38%	?	-25%	10µM*
Cc1cc(O)ccc1Nc1nc(-c2sc(N)nc2C)cs1	0%	-13%	-1%	-6%	6%
CCOC(=O)N1CCN(C(=O)c2ccc3c(=O)n(Cc4ccccc4)c(=S)[nH]c3c2)CC1	-6%	-3%	0%	?	-12%
Oc1ccc(-c2nc3cnccn3c2Nc2ccc3c(c2)OCCO3)cc1	-1%	-10%	-2%	nt	-12%
O=C(Nc1ccc(Nc2ccccc2)cc1)c1ccco1	-2%	20µM*	-3%	-22%	-13%
CN1/C(=C/C(=O)c2nc(S(C)(=O)=O)ncc2Cl)C(C)(C)c2ccccc21	-14%	10µM*	-12%	13%	-15%
N#CC1=C(SCC(=O)c2cc3ccccc3oc2=O)NC(=O)C(C#N)C12CCCC2 (configuration not stated)	-25%	17%	?	25µM*	?
COc1ccc(-c2c3c(=O)n(C)c(=O)n(C)c3cn2C2CCCCC2)cc1	-1%	10%	-1%	16µM*	25µM*
CCC(C)NC(=O)c1c(N)n(/N=C/c2cccnc2)c2nc3ccccc3nc12 (configuration not stated)	-2%	18%	-5%	-4%	-19%
Cc1cc(Nc2ccc(F)cc2F)n2ncnc2n1	-1%	16%	3%	?	8%
O=S(=O)(Nc1ccc(N2CCOCC2)cc1)c1cccs1	0%	16µM*	-1%	-10%	-1%
COc1ccccc1OCCCn1c(=O)oc2ccc(C)cc21	0%	-3%	-3%	13%	-9%
O=C1c2ccccc2C(=O)c2c(O)c(O)cc(O)c21	-24%	nt	-2%	32µM*	5µM*
O=C(Nc1ccccc1)c1ccc2nc(-c3ccco3)c(-c3ccco3)nc2c1	?	0.63µM*	?	?	6.3µM*
CCc1ccc(NS(=O)(=O)c2ccc3[nH]cc(C(=O)NCC4CCCO4)c(=O)c3c2)cc1 (configuration not stated)	-1%	18%	-3%	6%	-16%
O=C(CSCc1ccc(Cl)cc1)c1ccco1	-8%	?	-3%	?	32µM*
c1cncc(Nc2nc(-c3ccncc3)cs2)c1	1%	-7%	2%	20µM*	4%
CCOc1ccc(NCc2nnc(SCC(=O)Nc3cc(C)on3)n2-c2ccccc2OC)cc1	0%	-14%	-2%	-8%	-6%
O=c1cc(-c2cccc(O)c2)oc2c(O)c(O)ccc12	-2%	?	-1%	?	?
COC(=O)Cc1ccc(NC(=O)c2ccc(Br)o2)cc1	0%	-5%	-1%	-15%	1%
